From PubChem BioAssay (Tox21)
Records with an inconclusive call do not appear. Calls of active or inactive are those of the source. Unless noted, calls follow the shape of the dose curve; as a rule, active = well fitted curve in the direction sought with a large enough effect in the repeat runs; inconclusive = weak or mixed curves; inactive = no such curve, though single readings can be large; an effect the other way counts as inactive or inconclusive.

Experiments:
[1] = qHTS assay to identify small molecule agonists of the hypoxia (HIF-1) signaling pathway - cell viability counter screen (AID 1224844; calls by dose curve; also: nearly all actives have a fitted effect of over 50% in size)
How it was run: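 HRE-bla ME-180; 0.5% dFBS; cpd 17 h, 37C, 5% CO2; CellTiter-Glo lum., 30 min RT, post-FRET read, same wells.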

[2] = qHTS assay to identify small molecule agonists of H2AX (AID 1224845; active = well fitted activation curve with a large enough effect in the signal ratio in the repeat runs, not every such curve was filed as active; the % refers to the signal ratio)
How it was run: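 Wild-type CHO-K1 cells plated overnight, then exposed 3 hr at 37C to compounds at 15 concentrations (0.76% DMSO). Lysed, then HTRF anti-pH2AX(S139)-cryptate/anti-H2AX-d2 detection after 24 hr at room temperature; emissions 665 and 620 nm.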

[3] = qHTS assay to identify small molecule agonists of the hypoxia (HIF-1) signaling pathway (AID 1224846; active = well fitted activation curve with a large enough effect in the signal ratio in the repeat runs, not every such curve was filed as active; the % refers to the signal ratio)
How it was run: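 Reporter induction in HRE-bla ME-180 cells is taken as agonism: cells sit 5 hrs after plating, receive compounds or DMSO only, incubate 17 hrs at 37C under 5% CO2, and are loaded with CCF4-AM for beta-lactamase FRET measurement.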

[4] = qHTS assay to identify small molecule agonists of H2AX - cell viability counter screen (AID 1224847; calls by dose curve; also: top concentration of the series differs between compounds; nearly all actives have a fitted effect of over 30% in size)
How it was run: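 CHO-K1 cells plated overnight at 37C, then exposed 3 h at 37C to compounds at 15 concentrations (0.76% DMSO final). Viability by CellTiter-Glo luminescence after 30 min at room temperature.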

[5] = qHTS assay to identify small molecule antagonists of the estrogen related receptor (ERR) signaling pathway from Tox21 library (AID 1224848); also: nearly all actives have a fitted effect of over 50% in size
How it was run: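 Tox21 10K compounds in DMSO tested for ERR pathway antagonism in NTP's ERR cell line; 18 h, 37 C exposure; ONE-Glo luminescence.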

[6] = qHTS assay to identify small molecule agonists of the estrogen related receptor (ERR) signaling pathway from Tox21 library (AID 1224849; calls by dose curve; also: nearly all actives have a fitted effect of over 15% in size); conditions: ERR reporter cell line, ONE-Glo luciferase, 18 h; at 92.4 µM (top of the series) unless noted
How it was run: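 Tox21 compounds tested for ERR agonism in an NTP reporter cell line: 18 h treatment at 37 C, then ONE-Glo luminescence.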

[7] = qHTS RealTime-Glo MT Cell Viability Assay in HepG2 cells - 24 hour (AID 1224867); also: nearly all actives have a fitted effect of over 50% in size
How it was run: (§1)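 HepG2 suspension premixed with RealTime-Glo reagents is plated at 600 cells per well and left 5 h at 37 C/5% CO2. Compounds in DMSO then go in, and bioluminescence reflecting viable cell number is recorded over 40 h.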

[8] = qHTS RealTime-Glo MT Cell Viability Assay in HEK293 cells - 32 hour (AID 1224868); also: top concentration of the series differs between compounds; nearly all actives have a fitted effect of over 50% in size
How it was run: (§2)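 Reads taken at 0, 8, 16, 24, 32 and 40 h from the same wells. HEK293 cells (600/well) carried RealTime-Glo reagents from seeding, with compound added after a 5 h settle at 37 C.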

[9] = A CellTox Green Cytotoxicity Assay to monitor cytotoxicity in HEK293 cells - 0 hour (AID 1224869); also: nearly all actives have a fitted effect of over 50% in size
How it was run: (§3)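 Tox21 screen in HEK293: membrane-impermeant cyanine dye fluoresces on binding dead-cell DNA; compound pinned 5 h post-seeding, plates held at 37 C, signal read repeatedly through 40 h.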

[10] = qHTS RealTime-Glo MT Cell Viability Assay in HepG2 cells - 40 hour (AID 1224870); also: nearly all actives have a fitted effect of over 50% in size
How it was run: (§4)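 HepG2 cells mixed with RealTime-Glo MT reagents (NanoLuc plus cell-permeant prosubstrate) were seeded at 600 cells/well, incubated 5 h at 37 C/5% CO2, then pinned with compounds in DMSO; nonlytic luminescence tracked viability during 40 h treatment.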

[11] = A CellTox Green Cytotoxicity Assay to monitor cytotoxicity in HEK293 cells - 40 hour (AID 1224871); also: nearly all actives have a fitted effect of over 45% in size
How it was run: as §3

[12] = qHTS RealTime-Glo MT Cell Viability Assay in HEK293 cells - 16 hour (AID 1224872)
How it was run: as §2

[13] = qHTS RealTime-Glo MT Cell Viability Assay in HepG2 cells - 8 hour (AID 1224873); also: nearly all actives have a fitted effect of over 55% in size
How it was run: as §4

[14] = A CellTox Green Cytotoxicity Assay to monitor cytotoxicity in HEK293 cells - 24 hour (AID 1224875); also: nearly all actives have a fitted effect of over 45% in size
How it was run: as §3

[15] = A CellTox Green Cytotoxicity Assay to monitor cytotoxicity in HepG2 cells - 16 hour (AID 1224876); also: nearly all actives have a fitted effect of over 45% in size
How it was run: (§5)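 Measurements at 0, 8, 16, 24, 32 and 40 h of treatment captured CellTox Green fluorescence in HepG2 cells that had been co-plated with reagent and preincubated 5 h at 37 C/5% CO2.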

[16] = qHTS RealTime-Glo MT Cell Viability Assay in HepG2 cells - 32 hour (AID 1224877); also: nearly all actives have a fitted effect of over 55% in size
How it was run: as §1

[17] = A CellTox Green Cytotoxicity Assay to monitor cytotoxicity in HepG2 cells - 24 hour (AID 1224878); also: nearly all actives have a fitted effect of over 45% in size
How it was run: as §5

[18] = A CellTox Green Cytotoxicity Assay to monitor cytotoxicity in HepG2 cells - 40 hour (AID 1224879); also: nearly all actives have a fitted effect of over 40% in size
How it was run: as §5

[19] = qHTS RealTime-Glo MT Cell Viability Assay in HEK293 cells - 0 hour (AID 1224880)
How it was run: (§6)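 HEK293 + NanoLuc + prosubstrate, 600 cells/well; 5 h, 37 C/5% CO2; compound 23 nL in DMSO by pintool; 37 C; luminescence read at 0, 8, 16, 24, 32 and 40 h time points.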

[20] = qHTS RealTime-Glo MT Cell Viability Assay in HEK293 cells - 40 hour (AID 1224874); conditions: RealTime-Glo luminescence; max response: stronger effect = lower value; also: nearly all actives have a fitted effect of over 50% in size
How it was run: as §6
% is scaled to controls: 0 for no effect and ±100 for the full control effect.

COCC(=O)N(c1c(C)cccc1C)[C@H](C)C(=O)OC
inactive: Potency [1] | Potency [2] | outcome [3] | Potency [4] | Potency [5] | activity change, positive = activation [6] -2.81% | Potency [7] | Potency [8] | Potency [9] | Potency [10] | Potency [11] | Potency [12] | Potency [13] | Potency [14] | Potency [15] | Potency [16] | Potency [17] | Potency [18] | Potency [19]

CCSC(C)CC1CC(=O)C(/C(CC)=N/OC/C=C/Cl)=C(O)C1 (configuration not stated)
inactive: Potency [1] | Potency [2] | outcome [3] | Potency [4] | Potency [5] | activity change, positive = activation [6] -10.8% [at 42.5 µM] | Potency [8] | Potency [9] | Potency [10] | Potency [11] | Potency [12] | max response [20] 0.0447% | Potency [14] | Potency [16] | Potency [17] | Potency [18] | Potency [19]

ClC1=C(Cl)[C@]2(Cl)[C@@H]3[C@@H](Cl)[C@@H](Cl)C[C@@H]3[C@@]1(Cl)C2(Cl)Cl
inactive: Potency [1] | Potency [2] | outcome [3] | Potency [4] | Potency [5] | activity change, positive = activation [6] 0.0857% | Potency [7] | Potency [8] | Potency [9] | Potency [10] | Potency [11] | Potency [12] | Potency [13] | max response [20] 15.9% | Potency [14] | Potency [16] | Potency [17] | Potency [18] | Potency [19]

BrC(Br)Br
inactive: Potency [1] | Potency [2] | outcome [3] | Potency [4] | Potency [5] | activity change, positive = activation [6] 0.336% | Potency [7] | Potency [8] | Potency [9] | Potency [10] | Potency [12] | Potency [14] | Potency [15] | Potency [16] | Potency [17] | Potency [18] | Potency [19]

Clc1ccc(-c2ccccc2)cc1
inactive: Potency [1] | Potency [2] | outcome [3] | Potency [4] | Potency [5] | activity change, positive = activation [6] 3.89% | Potency [7] | Potency [8] | Potency [9] | Potency [10] | Potency [12] | Potency [13] | max response [20] -16.9% | Potency [14] | Potency [15] | Potency [16] | Potency [17] | Potency [18] | Potency [19]

Brc1c(Br)c(Br)c(Oc2c(Br)c(Br)c(Br)c(Br)c2Br)c(Br)c1Br
inactive: activity change, negative = cytotoxicity [1] 12% [at 15.8 µM] | activation (H2AX phosphorylation) [2] -7.06% [at 31.6 µM] | activation [3] 0.0203% [at 15.8 µM] | activity change, negative = cytotoxicity [4] 2.26% [at 31.6 µM] | activity, negative = inhibition [5] 6.83% [at 19 µM] | activity change, positive = activation [6] 3.27% [at 19 µM] | activity change, negative = cytotoxicity [7] -1.54% [at 15.8 µM] | activity change, negative = cytotoxic [8] 5.03% [at 15.8 µM] | cytotoxicity [9] -1.03% [at 15.8 µM] | activity change, negative = cytotoxic [10] -6.21% [at 15.8 µM] | cytotoxicity increase [11] 1.02% [at 15.8 µM] | activity change, negative = cytotoxicity [12] 3.04% [at 15.8 µM] | activity change [14] -3.29% [at 15.8 µM, stronger effect = higher value] | cytotoxicity increase [15] -3.41% [at 15.8 µM] | activity change, negative = cytotoxic [16] -3.04% [at 15.8 µM] | cytotoxicity [17] -2.63% [at 15.8 µM] | cytotoxicity increase [18] 1.89% [at 15.8 µM] | activity change, negative = cytotoxicity [19] -0.353% [at 15.8 µM]

BrCBr
inactive: Potency [1] | Potency [2] | outcome [3] | Potency [4] | Potency [7] | Potency [8] | Potency [9] | Potency [10] | Potency [11] | Potency [12] | Potency [13] | max response [20] 10.5% | Potency [14] | Potency [15] | Potency [16] | Potency [17] | Potency [18] | Potency [19]
